Compounds with a hit are over-represented: about 1.3% of the library has one in this group of screens.
LmPK inhibitor – inhibitors of Leishmania mexicana pyruvate kinase | Q27686 | purified LmPK, Kinase-Glo ATP luminescence, 1 h | Potency, µM (titrated, usually from 57.5 µM), for the others: top-dose activity change, negative = inhibition, usual class: inhibitors | 290,000 compounds, 0.37% hits | AID 1721
Target sequence (Q27686 whole entry, looked up): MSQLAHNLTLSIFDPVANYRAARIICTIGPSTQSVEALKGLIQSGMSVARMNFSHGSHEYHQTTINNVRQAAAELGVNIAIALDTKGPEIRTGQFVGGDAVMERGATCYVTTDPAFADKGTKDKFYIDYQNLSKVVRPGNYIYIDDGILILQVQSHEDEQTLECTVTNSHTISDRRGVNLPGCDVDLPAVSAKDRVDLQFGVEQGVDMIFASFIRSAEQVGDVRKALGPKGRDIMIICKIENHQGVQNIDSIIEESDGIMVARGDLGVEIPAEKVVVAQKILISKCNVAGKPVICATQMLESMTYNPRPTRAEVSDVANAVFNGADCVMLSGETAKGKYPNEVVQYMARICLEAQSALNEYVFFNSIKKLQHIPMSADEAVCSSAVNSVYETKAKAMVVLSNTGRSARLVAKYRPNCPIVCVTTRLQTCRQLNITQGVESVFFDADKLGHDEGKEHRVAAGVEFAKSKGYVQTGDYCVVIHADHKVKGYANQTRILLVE
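Purified LmPK (0.1 nM) converted ADP (0.1 mM) to ATP with PEP (0.5 mM) in imidazole buffer pH 7.2 with KCl and MgCl2, 1 h at room temperature. ATP was read by Kinase-Glo luminescence; data normalized to uninhibited and no-enzyme controls.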
Giardia FBPA inh-1 – blocks Giardia fructose-bisphosphate aldolase activity; A8B2U2; 290,000 compounds, 0.71% hits; Potency, µM (series often up to 59.6 µM), for the others: at the top dose activity, negative = inhibition, hits mostly inhibitors; purified Giardia FBPA; AID 2451; further: nearly all actives have a fitted effect of over 55% in size
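40 nM FBPA preincubated 10 min at RT with compound (up to 57.5 uM final), then substrate plus GAPDH/TPI/NAD/arsenate coupling and diaphorase/resazurin added. Fluorescence read after 20 min at RT, 525/598 nm.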
AmpC no deterg – inhibitors of E. coli AmpC beta-lactamase without detergent; Potency, µM (highest dose often 57.1 µM), inactives show at the top dose activity change, negative = inhibition, actives largely listed as inhibitors; P00811; AID 485341; 330,000 compounds, 0.52% hits; AmpC nitrocefin hydrolysis, absorbance 480 nm, 0.0001% Triton;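 further: plate controls were no compound for no effect and no enzyme for full effect; nearly all actives have a fitted effect of over 20% in size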
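AmpC (5.3 nM in the dispensed reagent) in 20 mM phosphate pH 7.0 with 0.01% (detergent screen) or 0.0001% Triton X-100 was preincubated with compounds for 15 min at room temperature. Nitrocefin was then added from an 800 uM solution, and hydrolysis was followed at 480 nm.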
AmpC detergent – blocks E. coli AmpC beta-lactamase in detergent assay; P00811; AmpC hydrolysis of nitrocefin, absorbance 480 nm, 0.01% Triton; Potency, µM (titrated, usually from 114 µM), without a hit: top-dose activity change, negative = inhibition, most hits filed as inhibitors; 370,000 compounds, 0.041% hits;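 further: 0% = no-compound wells and -100% = no-enzyme wells; nearly all actives have a fitted effect of over 25% in size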
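20 mM phosphate pH 7.0 + 0.01% (detergent screen) or 0.0001% Triton X-100; 5.3 nM AmpC reagent; cpd preinc 15 min RT; nitrocefin (800 uM stock) to start; A480 q20 s × 4 min; Activity was normalised to no-enzyme and no-compound control wells.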
AMA1-RON2 inh – AMA1-RON2 (P. falciparum) interaction inhibition. Potency, µM (top dose mostly 58.2 µM), for the others: top-dose activity change, negative = inhibition, hits mostly inhibitors. AlphaScreen AMA1-biotinylated RON2 peptide binding. 360,000 compounds, 0.2% hits;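 further: 0% = vehicle wells and -100% = peptide control; nearly all actives have a fitted effect of over 45% in size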
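AMA1 (3D7) with his tag at 25 nM final met compounds first, then biotinylated RON2 peptide at 25 nM; detection used donor plus acceptor beads, 10 µg/mL apiece, read by AlphaScreen after 30 min at room temperature.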
Giardia growth – blocks growth of Giardia lamblia trophozoites. shares compounds with Giardia FBPA inh-1. Giardia lamblia trophozoite growth inhibition. Potency, µM (top dose mostly 57.5 µM), for inactives: at the highest dose activity change, negative = inhibition, hits mostly inhibitors. 1,500 compounds, 5% hits. AID 2785;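 further: trophozoites exposed to compound for 48 h at 37 °C; nearly all actives have a fitted effect of over 70% in size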
Mammalian tox – counter-screen for Giardia aldolase inhibitors: mammalian cell toxicity; Potency, µM (titrated, usually from 57.5 µM), inactives show at the highest dose viability change, negative = toxicity, hits mostly inhibitors; mammalian cell viability counter-screen, qHTS; shares compounds with Giardia FBPA inh-1; 1,500 compounds, 4% hits;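 further: Chinese hamster ovary cells used as mammalian cytotoxicity surrogate; viability measured as cellular ATP by luminescence; compound exposure lasted 48 h before reading; nearly all actives have a fitted effect of over 60% in size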
Giardia FBPA inh-2 – confirmation of Giardia fructose-bisphosphate aldolase inhibitors; shares compounds with Giardia FBPA inh-1; purified Giardia aldolase enzyme activity, qHTS; Potency, µM (top dose mostly 57.5 µM), inactives show at the top dose activity change, negative = inhibition, usual class: inhibitors; 1,500 compounds, 5% hits; AID 2787; further: nearly all actives have a fitted effect of over 45% in size
Rabbit FBPA inh – blocks rabbit muscle aldolase in Giardia aldolase selectivity test | shares compounds with Giardia FBPA inh-1 | Rabbit muscle FBPA enzyme inhibition, selectivity counter-screen | Potency, µM (titrated, usually from 57.5 µM), for inactives: top-dose activity, negative = inhibition, hits mostly inhibitors | 1,500 compounds, 4% hits; further: nearly all actives have a fitted effect of over 60% in size
GAPDH counter – counter-screen for Giardia aldolase inhibitors: GAPDH coupling enzyme | shares compounds with Giardia FBPA inh-1 | GAPDH coupling enzyme counterscreen, biochemical, qHTS | Potency, µM (titrated, usually from 57.5 µM), for the others: top-dose activity change, negative = inhibition, most hits filed as inhibitors | 1,500 compounds, 6% hits; further: nearly all actives have a fitted effect of over 55% in size
The depositor's hits bear a star; ? = inconclusive; . = no result shown; [ ] = remark or other dose. The call rests on the fitted dose curve; in most records, active means well fitted curve in the direction sought with a large enough effect; inconclusive means small, poorly fitted or top-dose-only effect, or another doubt; inactive means no such curve, though single readings can be large; an effect the other way counts as inactive or inconclusive. Unless noted, on the % scale 0 is the no-effect control and ±100 the full control effect; potency means the concentration at half of the fitted maximal effect.

SMILES	LmPK inhibitor	Giardia FBPA inh-1	AmpC no deterg	AmpC detergent	AMA1-RON2 inh	Giardia growth	Mammalian tox	Giardia FBPA inh-2	Rabbit FBPA inh	GAPDH counter
O=C(NCC(c1ccc2c(c1)OCO2)N1CCN(c2ccccc2)CC1)C(=O)Nc1cccc(F)c1 (configuration not stated)	.	.	.	-4%	.	.	.	.	.	.
C/C(CCC1CC(C)OC1=O)=N\NC(N)=S (configuration not stated)	4%	15%	-18%	-3%	64%	.	.	.	.	.
O=C(CSCc1ccccc1)N=Nc1c(O)[nH]c2ccccc12	-1%	-11%	-13%	?	45%	.	.	.	.	.
COc1ccc(CNC(=O)CN(C)CC(=O)Nc2ccccc2Br)cc1	.	.	-4%	.	48%	.	.	.	.	.
Nc1ccc(-c2nc3ccccc3s2)cn1	-9%	9%	90%	-5%	20%	.	.	.	.	.
CCN(CC)S(=O)(=O)c1ccc(C)c(NC(=O)CN2CCN(Cc3ccccc3)CC2)c1	-2%	20µM*	167%	-3%	-18%	-11%[10.4 µM]	-28%	2%	-1%	8%
Cc1ccc(C(=S)N2CCN(Cc3ccccc3)CC2)cc1	0%	16µM*	18%[2.29 µM]	-9%	?	?	9%	-6%	9%	-16%
O=C(CN1CCN(S(=O)(=O)c2ccc(F)cc2)CC1)c1ccc(O)c(O)c1	8%	20µM*	-8%	4%	13%	-6%	-13%	-29%	-17%	2%
S=C(NCCc1ccccc1)Nc1c(Cl)cccc1Cl	11%	10µM*	-36%	-3%	72%	-10%[38.3 µM]	-30%	?	?	?
COc1cc(OC)c(NC(=O)Cc2c(C(=O)O)c(C)cn2C)cc1Cl	.	.	.	-1%	.	.	.	.	.	.
CN(C)S(=O)(=O)c1cccc(-n2sc3ccccc3c2=O)c1	-2%	14µM*	35µM*	-2%	8%	?	?	-5%	22µM*	-15%
CN(c1cccc(NC(=O)Nc2cccc(Cl)c2)c1)S(C)(=O)=O	2%	-3%	-22%	-7%	-3%	.	.	.	.	.
CN(CCOCCOc1ccc2ccccc2c1)Cc1ccccc1	-10%	2%	75%	3%	6%	.	.	.	.	.
CCOC(=O)N1CCN(C(=O)c2cc3sccc3n2C)CC1	5%	6%	13%	-2%	0%	.	.	.	.	.
O=C1/C(=C\c2ccco2)CCC/C1=C\c1ccco1	4%	16µM*	-26%	-15%	?	14%	?	-4%	5%	-3%
CCN(CCNCC(O)COc1ccccc1C(C)C)c1cccc(C)c1 (configuration not stated)	-6%	22µM*	1%	1%	?	12%	-26%	-5%	0%	-16%
S=c1[nH]c2cc(Cl)c3cccnc3c2o1	-4%	3.5µM*	-27%	-10%	27%	-6%[38.3 µM]	-15%	?	?	?
CC1=NN(C(N)=S)C(=O)C1N=Nc1ccccc1C(=O)O (configuration not stated)	5%	14µM*	-43%	?	86%	-14%[10.4 µM]	-9%	3%	6%	9%
C[C@H](N)C(=O)N1CCC(C(=O)N[C@@H](Cc2ccccc2)C(=O)Nc2ccc(F)cc2)CC1	-6%	16µM*	-19%	-10%	13%	-26%	12%	-2%	-3%	3%
S=c1[nH]nc(-c2ccccn2)n1/N=C/c1c(Cl)cccc1Cl	16%	6.3µM*	-27%	6%	-19%	-9%[38.3 µM]	6%	-5%	-9%	-3%
CSS(=O)(=O)c1cccc2cccnc12	10%	18µM*	0%	-1%	18%	23%	0%	-15%	?	?
Cn1nnc(NC(=S)NC(=O)/C=C/c2ccco2)n1	13%	3.5µM*	-34%	3%	6%	-28%[38.3 µM]	-2%	-19%	-20%	-23%
CCC1CCCCN1C(=O)CSc1nc2c([nH]c3ccccc32)c(=O)n1-c1ccc(OC)cc1 (configuration not stated)	.	.	.	7%	.	.	.	.	.	.
Oc1c(C(Nc2cccc(C(F)(F)F)c2)c2cccnc2)ccc2cccnc12 (configuration not stated)	11%	?	-18%	-3%	-34%	.	.	.	.	.
CNCCc1c[nH]c2ccccc12	5%	12%	16%	0%	-5%	.	.	.	.	.
SMILES	LmPK inhibitor	Giardia FBPA inh-1	AmpC no deterg	AmpC detergent	AMA1-RON2 inh	Giardia growth	Mammalian tox	Giardia FBPA inh-2	Rabbit FBPA inh	GAPDH counter
Nc1nc(=S)c2ncn([C@H]3O[C@@H](CO)[C@@H](O)[C@@H]3O)c2[nH]1	.	5.6µM*	.	.	.	-2%[19.1 µM]	5µM*	-3%[28.7 µM]	-3%[28.7 µM]	-2%[28.7 µM]
Cn1c(N)c(C#N)c(-c2ccccc2)c(C#N)c1=O	.	.	.	.	-2%	.	.	.	.	.
CC1=NN(c2nc3ccccc3[nH]2)C(=O)C1Cc1ccccc1 (configuration not stated)	-1%	18µM*	-39%	-14%	-9%	-21%	?	23%	6%	9%
CCCCn1c(NS(=O)(=O)c2ccccc2)c(C(=O)OCC)c2nc3ccccc3nc21	-1%	0.45µM*	-50%	-4%	-2%	-7%[38.3 µM]	-5%	?	-25%	40µM*
O=C(CNCc1ccccc1)Nc1cccc(Cl)c1Cl	4%	16µM*	-3%	?	-10%	17%	0%	2%	-3%	9%
CCCCC(=O)N(C)c1c(CC)nc2c(OCc3ccc(C(F)(F)F)cc3)cccn12	.	.	.	.	5%	.	.	.	.	.
CCOc1ccccc1CN1CCC(N2CCOCC2)CC1	-5%	8.9µM*	-12%	-2%	-25%	21%[38.3 µM]	-13%	?	13%	-8%

From PubChem
